# Shown are actives, neighbours in structure and some others; about 12% of the full set was active somewhere.
# PLK1 PBD block = qHTS for Inhibitors of PLK1-PDB (polo-like kinase 1 - polo-box domain): Primary Screen | actives 2.8% (n = 360,000) | Plk1 PBD binding of FITC phosphopeptide, fluorescence polarization | AID 720504, 2013 | Potency, µM, most hits filed as inhibitors | Serine/threonine-protein kinase PLK1 (Homo sapiens), P53350; further: series mostly up to about 57 µM; nearly all actives have a fitted effect of over 65% in size
# PI5P4K alpha inh = qHTS for Inhibitors of phosphatidylinositol 5-phosphate 4-kinase (PI5P4K) | PI5P4Kalpha enzyme, ADP-Glo luminescence, 60 min; hits give low values | max response, % | AID 652105, 2013 | actives 1.2% (n = 330,000); active means max response of -50% or lower; inconclusive means between -30% and -50%; inactive means -30% or higher; further: value at the top dose of about 77 µM
#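 PI5P4Kalpha ADP-Glo assay; 5 microM ATP final; 60 min RT reaction; HEPES pH 7.4/EGTA/CHAPS, 5% DMSO; controls lacking substrate or enzyme; luminescent end-point.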
# G9a block = qHTS Assay for Inhibitors of Histone Lysine Methyltransferase G9a. AID 504332, 2011. Potency, µM (titrated, usually from 102 µM), usual class: inhibitors. actives 8.8% (n = 350,000). G9a H3K9 monomethylation, AlphaScreen, 2 h; further: nearly all actives have a fitted effect of over 75% in size
#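 Compounds were preincubated with 20 nM G9a for 15 min, after which biotinylated H3K9 peptide (500 nM) and SAM (20 uM) started a 2 h room-temperature reaction. Monomethylated product was quantified by antibody-based AlphaScreen chemiluminescence.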
# JMJD2A Tudor = qHTS Assay for Inhibitors of JMJD2A-Tudor Domain. Lysine-specific demethylase 4A (Homo sapiens), O75164. AlphaScreen JMJD2A-Tudor / H3K4me3 peptide binding. Potency, µM (doses to about 114 µM), most hits filed as inhibitors. actives 4.4% (n = 390,000). AID 504339, 2011; further: nearly all actives have a fitted effect of over 50% in size
# HP1b chromo inh = HTS for Inhibitors of HP1-beta Chromodomain Interactions with Methylated Histone Tails | Chromobox protein homolog 1 (Homo sapiens), P83916 | AlphaScreen HP1-beta / biotin-H3K9me3 peptide binding | actives 0.56% (n = 390,000) | Potency, µM (top dose mostly 114 µM), hits mostly inhibitors; further: nearly all actives have a fitted effect of over 70% in size
#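 AlphaScreen: HP1-beta (50 nM) preformed 30 min with biotin-H3(1-18)K9me3 peptide (50 nM) in PBS pH 7.4, 0.01% Tween-20. Compound added for 30 min at RT, then streptavidin donor/nickel chelate acceptor beads (10 ug/mL) for 30 min.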
# BAZ2B block = qHTS Assay for Inhibitors of BAZ2B; Bromodomain adjacent to zinc finger domain protein 2B (Homo sapiens), Q9UIF8; AlphaScreen BAZ2B-H3K14Ac peptide displacement; Potency, µM (series often up to 114 µM), most hits filed as inhibitors; actives 4.4% (n = 360,000); AID 504333, 2011; further: nearly all actives have a fitted effect of over 60% in size
# Target sequence (Q9UIF8 whole entry, looked up, the tested form may be a part): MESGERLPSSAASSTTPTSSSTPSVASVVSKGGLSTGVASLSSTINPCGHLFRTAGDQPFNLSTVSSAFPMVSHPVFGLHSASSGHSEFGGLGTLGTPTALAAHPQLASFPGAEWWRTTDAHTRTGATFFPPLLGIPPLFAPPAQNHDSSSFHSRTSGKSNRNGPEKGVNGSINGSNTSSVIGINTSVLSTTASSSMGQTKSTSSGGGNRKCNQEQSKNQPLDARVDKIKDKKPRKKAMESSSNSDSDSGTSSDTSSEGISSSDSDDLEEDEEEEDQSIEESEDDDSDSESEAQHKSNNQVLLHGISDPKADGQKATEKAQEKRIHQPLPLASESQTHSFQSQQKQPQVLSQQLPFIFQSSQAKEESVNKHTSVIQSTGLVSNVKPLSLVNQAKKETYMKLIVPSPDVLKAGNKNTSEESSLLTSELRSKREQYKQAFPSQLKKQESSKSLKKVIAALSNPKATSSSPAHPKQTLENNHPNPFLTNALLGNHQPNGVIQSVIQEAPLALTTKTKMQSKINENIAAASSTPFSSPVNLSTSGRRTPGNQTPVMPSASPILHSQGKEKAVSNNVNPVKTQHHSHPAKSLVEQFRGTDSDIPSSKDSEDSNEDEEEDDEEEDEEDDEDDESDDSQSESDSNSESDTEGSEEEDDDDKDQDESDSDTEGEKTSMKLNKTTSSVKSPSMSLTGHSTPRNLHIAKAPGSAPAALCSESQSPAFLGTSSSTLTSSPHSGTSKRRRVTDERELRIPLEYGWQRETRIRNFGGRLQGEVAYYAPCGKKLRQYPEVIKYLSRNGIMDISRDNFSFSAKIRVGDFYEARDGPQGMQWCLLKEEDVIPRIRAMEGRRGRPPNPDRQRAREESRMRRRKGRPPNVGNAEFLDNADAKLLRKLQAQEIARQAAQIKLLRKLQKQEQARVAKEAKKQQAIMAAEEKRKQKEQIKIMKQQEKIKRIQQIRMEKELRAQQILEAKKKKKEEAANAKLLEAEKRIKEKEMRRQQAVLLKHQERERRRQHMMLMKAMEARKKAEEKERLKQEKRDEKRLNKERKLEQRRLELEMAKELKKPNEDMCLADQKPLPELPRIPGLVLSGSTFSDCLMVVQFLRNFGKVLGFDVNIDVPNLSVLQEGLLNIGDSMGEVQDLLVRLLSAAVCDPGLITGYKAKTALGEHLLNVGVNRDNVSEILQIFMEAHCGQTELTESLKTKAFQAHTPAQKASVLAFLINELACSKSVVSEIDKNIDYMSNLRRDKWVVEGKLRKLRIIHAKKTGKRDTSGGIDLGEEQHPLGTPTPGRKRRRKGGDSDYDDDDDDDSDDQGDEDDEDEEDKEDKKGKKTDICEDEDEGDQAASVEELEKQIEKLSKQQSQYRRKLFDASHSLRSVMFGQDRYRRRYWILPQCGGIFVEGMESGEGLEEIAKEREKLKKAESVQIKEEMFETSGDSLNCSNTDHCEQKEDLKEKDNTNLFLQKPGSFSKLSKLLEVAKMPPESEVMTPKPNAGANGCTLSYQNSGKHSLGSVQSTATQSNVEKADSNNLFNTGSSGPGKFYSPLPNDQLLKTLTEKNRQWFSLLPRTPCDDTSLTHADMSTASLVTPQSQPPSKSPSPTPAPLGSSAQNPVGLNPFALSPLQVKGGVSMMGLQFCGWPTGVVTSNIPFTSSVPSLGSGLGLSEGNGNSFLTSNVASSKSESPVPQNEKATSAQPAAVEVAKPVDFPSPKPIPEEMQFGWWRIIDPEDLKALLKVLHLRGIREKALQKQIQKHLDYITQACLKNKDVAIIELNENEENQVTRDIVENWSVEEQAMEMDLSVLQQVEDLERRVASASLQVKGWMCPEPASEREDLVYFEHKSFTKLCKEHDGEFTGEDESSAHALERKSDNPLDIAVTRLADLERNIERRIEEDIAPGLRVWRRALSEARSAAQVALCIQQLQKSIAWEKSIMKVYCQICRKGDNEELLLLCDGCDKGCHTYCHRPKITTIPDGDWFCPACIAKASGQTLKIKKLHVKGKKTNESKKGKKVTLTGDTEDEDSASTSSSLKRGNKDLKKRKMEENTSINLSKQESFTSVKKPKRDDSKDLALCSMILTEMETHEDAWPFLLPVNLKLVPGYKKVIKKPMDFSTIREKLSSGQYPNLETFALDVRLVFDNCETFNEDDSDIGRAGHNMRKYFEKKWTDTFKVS
#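 Inhibition is scored as reduced AlphaScreen emission. The BAZ2B/b-H3(5-23)K14Ac complex (50 nM each) in PBS pH 7.4, 0.01% Tween-20 meets compound (up to 110 uM) for 30 min at RT before bead addition.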
# A number is an active result; i = inactive; ? = inconclusive; nt = no result given; ! = not confirmed by another sample; [ ] = remark or other dose. Unless noted, the call rests on the fitted dose curve; in most records, active means well fitted curve in the direction sought with a large enough effect; inconclusive means small, poorly fitted or top-dose-only effect, or another doubt; inactive means no such curve, though single readings can be large; an effect the other way counts as inactive or inconclusive.
SMILES,PLK1 PBD block,PI5P4K alpha inh,G9a block,JMJD2A Tudor,HP1b chromo inh,BAZ2B block
O=[N+]([O-])c1ccccc1,nt,nt,i,nt,nt,nt
N#Cc1ccc(NC(=O)CN2CCN(C(=O)c3cccs3)CC2)cc1Cl,i,i,40µM,i,i,i
N#CC(C#N)=NNc1ccc(-n2ccc(C(F)(F)F)n2)cc1,?,i,32µM,?,i,32µM
CCOc1ccccc1N1C(=O)CC(=O)NC1=O,i,i,79.4µM,i,i,?
c1ccc(N2CCCC3(CCNCC3)C2)nc1,nt,nt,i[12.7 µM],nt,nt,nt
CCOC(=O)[C@]12Cc3ccccc3[C@H]1N(CCC(=O)OC)C(=O)c1ccccc12,9.5µM,i,nt,nt,nt,nt
O=C(/C=C/c1ccc(Cl)cc1)N[C@@]12CCC(=O)[C@@H]3Oc4c(O)ccc5c4[C@@]31CCN(CC1CC1)C2C5,nt,nt,i,nt,nt,nt
COC(/C(C)=C/C=C/C(C)=C/c1coc(C)n1)C(C)C1CC(O)C2(C)OC2C=CC(C)C2CC(CC(=O)O2)CC2OC2C(=O)O1 (centres undefined),i,i,nt,i,i,nt
CN(CCc1ccccc1)Cc1c[nH]c2ccccc12,i,i,3.16µM,?,i,?
CCOc1cc(/C=C(\C#N)C(=O)NCC2CCCO2)ccc1OCC(N)=O (centres undefined),29.9µM,i,50.1µM,i,i,i
COc1cc(/C=C(/C)[N+](=O)[O-])ccc1OCc1ccccc1Cl,2.38µM,i,10µM,i,i,?
CC(C)CC1C(=O)N2CCC[C@H]2[C@]2(O)O[C@](NC(=O)[C@@H]3C=C4c5cccc6[nH]c(Br)c(c56)C[C@H]4N(C)C3)(C(C)C)C(=O)N12 (some centres undefined),nt,nt,nt,?,i,nt
Cc1nc2cnc(N3CCNCC3)nc2n(C)c1=O,nt,nt,i[12.7 µM],nt,nt,nt
CCCCCCC(=O)O[C@H]1CC[C@H]2[C@@H]3CCC4CC(=O)C=C(C)[C@]4(C)[C@H]3CC[C@]12C (some centres undefined),nt,nt,i[12.7 µM],nt,nt,nt
Cc1c(Cc2ccccc2)c(=O)oc2cc(OCc3ccc(C(=O)O)cc3)ccc12,21µM,i,i,i,i,?
CCCCCCC(=O)OC1CC(C)(C)NC(C)(C)C1,nt,nt,i,nt,nt,nt
O=C(N/N=C/c1c(O)n(CCc2ccc(F)cc2)c(=O)[nH]c1=O)c1ccncc1,i,-64.8,i,?,i,50.1µM
CCOc1ccc2nc(NC(=O)c3cccn(Cc4ccccc4Cl)c3=O)sc2c1,nt,nt,i,i,i,i
C/C(CC(=O)Nc1cc(C)ccn1)=N\NC(=O)c1ccncc1,i,i,?,i,i,?
CN1C2CCC1C(C(=O)O)C(O)C2 (centres undefined),i,i,nt,i,i,nt
CC(=O)OCC[N+](C)(C)C,i,i,i,i,i,i
Cc1ccc(NC(=O)CN2C(=O)CN=C(c3ccccc3)c3cc(Cl)ccc32)cc1,i,i,?,i,i,i
CC(C)(C)C(=O)NC1CCSC1=O (centres undefined),nt,nt,i,nt,nt,i
CCOc1ccc(-n2c(O)c(N=Nc3c(C)n(C)n(-c4ccccc4)c3=O)c(=O)[nH]c2=O)cc1,i,i,i,25.1µM,i,14.1µM
CCOP(=S)(OCC)Oc1cc(C)oc(=O)c1,29.9µM,i,nt,i,i,?
SMILES,PLK1 PBD block,PI5P4K alpha inh,G9a block,JMJD2A Tudor,HP1b chromo inh,BAZ2B block
Cc1nn(-c2ccccc2)c2c1P(=O)(O)/C(=C1\N(C)c3ccccc3C1(C)C)C=N2,i,nt,?,i,i,i
FC(F)(F)c1ccccc1CNCCc1c[nH]c2ccccc12,i,i,i[2.33 µM],17.8µM,i,44.7µM
CC(=O)Nc1ccc([As](=O)(O)c2ccc([N+](=O)[O-])cc2)cc1,i,i,i,i,i,i
NC(=O)CSc1nc2cc(S(=O)(=O)N3CCOCC3)ccc2o1,11.9µM,i,nt,i,?,nt
COc1ccccc1-n1c(-c2ccoc2)nc2ccccc2c1=O,i,i,i,i,i,i
COc1cccc(N2C(=O)NC(=O)/C(=C/c3ccc4c(c3)Cc3ccccc3-4)C2=O)c1,3.36µM,?,7.08µM,56.2µM,i,44.7µM
COc1ccc(CCNCc2cccc(C(F)(F)F)c2)cc1OC,i,i,11.2µM,44.7µM,i,50.1µM
COc1ccc(/C=C2/C(=O)NC(=S)N(C3CC3)C2=O)cc1CN1C(=O)c2ccccc2C1=O,2.67µM,-88.3,3.55µM,25.1µM,?,50.1µM
Cn1ccnc1P(=S)(c1nccn1C)c1nccn1C,i,nt,3.55µM,31.6µM,i,?
Cc1ccc2nc(C)n(-c3ccc(F)cc3)c(=O)c2c1,21.2µM,i,i,i[11.4 µM],i,i
CCC1(OC(=O)CN)C(=O)OCc2c1cc1n(c2=O)Cc2cc3ccccc3nc2-1 (centres undefined),i,i,i[12.7 µM],i,i,i
CN1C(=O)/C(=C\N2CCc3ccccc32)C(=O)NC1=S,i,?,?,?,i,i
O=C1CN=C(c2ccccc2)c2cc(Cl)ccc2N1CC1CC1,nt,nt,i[12.7 µM],nt,nt,nt
CNC(=O)Oc1ccc2ncccc2c1,i,i,45µM,i,i,i
COP(=S)(OC)Oc1ccc(S(=O)(=O)N(C)C)cc1,nt,nt,10µM,nt,nt,nt
Cc1[nH]c2ccc(OC(F)(F)F)cc2c1CCNCc1ccc(Cl)cc1,i,i,?,13µM,?,50µM
C=CCn1c(O)c(N=Nc2c(C)n(C)n(-c3ccccc3)c2=O)c(=O)[nH]c1=S,i,i,0.794µM,25.1µM,i,7.08µM
CCOc1ccc(-n2c(/C=C/c3ccccc3)nc3ccccc3c2=O)cc1,nt,nt,i,i,i,i
Cc1ccsc1C(=O)C1CCCN(Cc2cnc(N3CCCC3)s2)C1 (centres undefined),i,i,i,i,i,?
O=C(N/N=C1/CN2CCC1CC2)c1cccc(O)c1,i,i,10µM,45µM,i,?
